These results are taken from PubChem BioAssay AID686971 (National Center for Advancing Translational Sciences (NCATS), 2013).

Among all 360,000 compounds or so, about 7,500 (2.1%) were called active. A call without a number means that no potency is given here. Another 8% or so got no clear call; they are omitted. Calls come from the whole dose curve; as a rule, active = well fitted cell-killing curve with a large enough effect; inconclusive = small, poorly fitted or top-dose-only effect, or effect the other way, or another doubt; inactive = no such curve, though single readings can be large or run the other way. This excerpt belongs to a sample that is enriched for actives.
Potency is the fitted concentration of half-maximal effect.

The assay in a line: qHTS for induction of synthetic lethality in tumor cells producing 2HG: qHTS for the HT-1080-IDH1KD cell line. As to conditions: HT-1080 IDH1 knockdown viability, ATP luminescence, 48 h; series mostly up to 46.1 µM. In outline:
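IDH1KD HT-1080 cells, 750/well, RPMI + 5% FBS; compound pinned after 2 h settling; 48 h, 37 °C; CellTiter-Glo luminescence; % activity normalised to DMSO and no-cell wells; curves fitted, classed by r2 and efficacy.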
Background: qHTS replaces the single test concentration by a dilution series.
Take `C=CCOc1cccc(C2C(C(=O)c3ccc(C)o3)=C(O)C(=O)N2CCN2CCOCC2)c1` (configuration not stated): the Potency entry is “inactive”.
Same read-out and setting: the same measure for `COc1ccc(S(=O)(=O)N(C)C)cc1NC(=O)COC(=O)c1n[nH]c2ccccc12`: “inactive”; for `CC1(C)CC(N2CCN(C(c3ccccc3)c3ccccc3)CC2)=CC(=[N+]2CCCCC2)C1`: 2.59 µM (active); for `COc1ccc(N)cc1NC(=O)CN1CCOCC1`: “inactive”.
For the compound `CCCCN1CC(C)(C)[C@H](CC(=O)Nc2ccc(Br)cc2)C1=O`, the Potency result was “inactive”.
Consider `c1csc(CN2CCN(Cc3cccs3)C2c2cccs2)c1`, for which the activity, negative = toxicity was -1.16% [at 9.24 µM] (inactive).
As for `O=C(CSc1ncn[nH]1)Nc1nc2c(F)c(F)c(F)cc2s1`, the Potency result is “inactive”.
On to `NC(CSC(c1ccccc1)(c1ccccc1)c1ccc(-c2ccccc2)cc1)C(=O)O` (configuration not stated), for which the Potency entry is “inactive”.
As to `CCN1CCN(c2cc3nc(C)n(Cc4ccccc4)c(=O)c3cc2NC(=O)c2ccccc2F)CC1`, the Potency is 20.6 µM (active).
For the compound `c1ccc(Cn2nnc3c(NCC4CC4)ncnc32)cc1`, the Potency result is “inactive”.
The same measure, in the same setting: the result for `CCC(=O)N1CCC(C)(C(=O)Nc2cc(OC)c(OC)c(OC)c2)C1` (configuration not stated) reads “inactive”.
On the same count and under the same terms, the result for `COc1ccc(C(CNC(=O)c2ccc(OCc3cscn3)cc2)N2CCCC2)cc1` (configuration not stated) reads “inactive”; that for `Cc1ccc(NC(=S)N(CCCN2CCCC2)Cc2cccn2Cc2ccc(Cl)cc2)cc1`, 23.1 µM (active); that for `Cc1cccc(CN2CCN(C3CN(Cc4cn(Cc5ccccc5F)nn4)S(=O)(=O)C3)CC2)c1` (configuration not stated), “inactive”.
As for `Cn1cccc1/C=N/NC(=O)c1ccc(OC(F)(F)C(F)F)cc1`, the Potency entry is “inactive”.
As for `Nc1ccccc1-c1nc2ccncc2[nH]1`, the Potency entry was “inactive”.
Same read-out and setting: the result for `CCOC(=O)c1ccc(NC(=O)c2cccnc2)cc1` reads 14.6 µM (active); that for `CCCCc1ccc(S(=O)(=O)NC(=O)C2(C)CCN2C(=O)c2ccccc2)cc1` (configuration not stated), “inactive”; that for `O=C(CNC(=O)c1cccs1)N/N=C/c1cccc(Br)c1`, “inactive”.
On to `Cc1ccc(S(=O)(=O)NN=C2CC(C)(C)CC(=O)C2(C)C)cc1`, for which the Potency entry was “inactive”.
For `O=C(Nc1cccc2ccccc12)NC1CC1`, the Potency result was “inactive”.
Still for that read-out and setting: the same measure for `CCc1ccc(-n2c(SCc3cc(=O)n4cc(Br)ccc4n3)nc3[nH]ncc3c2=O)cc1`: 18.4 µM (active); for `O=C(CSc1ncn[nH]1)Nc1ccc(Br)cc1Br`: “inactive”.
In the case of `O=C(O)C1=C(C(=O)O)C2CCC1C2`, the Potency entry is “inactive”.
For the compound `COc1ccc(C(=O)Nc2ccc(C3(C#N)CCCC3)cc2)cc1OC`, the Potency result was “inactive”.
For `Fc1ccc(NC(=S)N2CCc3[nH]c4ccccc4c3C2)cc1`, the Potency result is “inactive”.
Take `COc1ccc(NC(=O)CN2C(=O)NC(C)(c3ccccc3)C2=O)cn1` (configuration not stated): the Potency result was “inactive”.
